Compound activity (PubChem)
Rows were chosen to be rich in hits. Some 1.7% of all compounds tested hit in one or more screens of this group.
HTR5A ag ctr: activates human HTR5A in OPRM1-OPRD1 agonist counter-screen; HTR5A agonist assay, luminescence, cell-based; activation, % at 9.3 µM; 340,000 tested, 0.61% active; AID 504692; in the data active = activation mostly above about 9.5%, no sharp cut-off; inactive = mostly below about 7.6%
Target sequence (P47898 whole entry, looked up): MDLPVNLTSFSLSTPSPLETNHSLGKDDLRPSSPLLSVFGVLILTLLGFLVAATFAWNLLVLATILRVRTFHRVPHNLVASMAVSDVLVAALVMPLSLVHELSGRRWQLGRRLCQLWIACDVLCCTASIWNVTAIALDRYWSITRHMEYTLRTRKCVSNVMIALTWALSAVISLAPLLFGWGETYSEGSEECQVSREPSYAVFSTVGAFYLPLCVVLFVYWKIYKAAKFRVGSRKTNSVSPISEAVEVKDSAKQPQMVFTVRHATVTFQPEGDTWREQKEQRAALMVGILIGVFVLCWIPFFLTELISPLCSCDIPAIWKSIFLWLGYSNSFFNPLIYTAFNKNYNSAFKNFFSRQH
HTR5A inv ctr: counter-screen for OPRM1-OPRD1 inverse agonists: human HTR5A inverse agonism. HTR5A cell line, luminescence. P47898. 340,000 tested, 0.083% active. inhibition, % at 9.3 µM; in the data active = inhibition mostly above about 23%, no sharp cut-off; inactive = mostly below about 18%
MOR-DOR inv ag: inverse agonists of human mu-delta opioid receptor heterodimerization. inhibition, % at 9.3 µM. cell-based MOR-DOR heterodimer luminescence, inverse agonism. 340,000 tested, 0.21% active; in the data active = inhibition above about 22%, passing the limit was not always enough
V-ATPase pHluor: yeast V-ATPase proton transport regulation by pHLuorin | S. cerevisiae, pHLuorin cytosolic pH fluorescence | response, % at 10 µM | 350,000 tested, 0.37% active; in the data active = response mostly above about 7.3%, no sharp cut-off; inactive = mostly below about 5.4%; also: actives read high
OPRM1-OPRD1 ag: agonists of human mu-delta opioid receptor heterodimerization. 340,000 tested, 0.3% active. P35372+P41143. activation, % at 9.3 µM. AID 504326. cells, OPRM1-OPRD1 heterodimerization, luminescence; in the data active = activation above about 18%
MIN6 prolif-1: inducers of beta-cell replication in MIN6 cells | proliferation, % at 10 µM | MIN6 cells proliferation, ATPlite luminescence, 48 h; cells starved in 0.2% serum; 100% = growth in 10% serum | 330,000 tested, 0.29% active | AID 2380;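 active = compounds whose signal lies at least 3.5 SD above the mean of all wells on their plate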
MIN6 prolif-2: confirmation of inducers of beta-cell replication in MIN6 cells; shares compounds with MIN6 prolif-1; MIN6 beta-cell proliferation, ATPlite luminescence, 48 h; cells kept in 0.2% serum; scaled between 0.2% and 10% serum; proliferation increase, % at 50 µM; 920 tested, under 10 active; AID 463095;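 active = proliferation increase above 40% at any of the four tested concentrations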
Each line names hits and unclear results; the compound was inactive in the other large screens (follow-up assays come after a bar, where shown).

COc1ccccc1NC(=S)NC1CCCCCC1	none
Cc1ccc(Nc2nc(N)nc(CN3CCCCCC3)n2)c(C)c1	none
CC(=O)N1CCN(c2ccnc3cc(Cl)ccc23)CC1	none
CCc1c(C2(O)CCCCC2)[nH]c2cc(C(F)(F)F)ccc12	none
CN(C)c1ccc(C(=S)N2CCOCC2)cc1	MIN6 prolif-1 9.0 | MIN6 prolif-2 inactive
CC(NCc1ccccc1)C1COc2ccccc2O1 (stereo not drawn)	MIN6 prolif-1 5.5 | MIN6 prolif-2 inactive
COc1cccc(C2NC(=O)NC(C)=C2C(=O)Nc2ccc(C)cc2)c1OC (stereo not drawn)	MIN6 prolif-1 5.4 | MIN6 prolif-2 inactive
Cc1c(NS(=O)(=O)c2cccc(C(=O)O)c2)c(=O)n(-c2ccccc2)n1C	MIN6 prolif-1 4.9 | MIN6 prolif-2 inactive
Cc1ccccc1CNC(=O)c1ccccc1N	MIN6 prolif-1 8.4 | MIN6 prolif-2 inactive
CCC(=O)N1CCN(c2nc(CC)nc3sc4c(c23)CCCC4)CC1	none
COc1ccc(OC)c2c1sc(=NC(=O)C1COc3ccccc3O1)n2C (stereo not drawn)	MIN6 prolif-1 7.7 | MIN6 prolif-2 inactive
C=CCN=C1CCCc2c1[nH]c1ccc(C)cc21	none
O=C1OC(Nc2ccc3c(c2)OCO3)c2ccccc21 (stereo not drawn)	MIN6 prolif-1 5.0 | MIN6 prolif-2 inactive
COC(=O)c1cnc(N2CCCN(S(=O)(=O)c3ccccc3)CC2)nc1C(F)(F)F	none
CCc1nc(SCC(=O)N2CCCc3ccccc32)c2oc3ccccc3c2n1	MIN6 prolif-1 15 | MIN6 prolif-2 inactive
CCOC(=O)N(O)c1ccc(C=Cc2ccccc2)cc1	none (no result: MIN6 prolif-1)
CC1CCN(C(=O)CN2C(=O)c3cccc4cccc(c34)C2=O)CC1	none
CCOC(=O)/C(C(=O)Nc1ccccc1Br)=C1/NC(C)(C)Cc2ccccc21	MIN6 prolif-1 0.0 | MIN6 prolif-2 inactive
c1cncc(CNc2ncnc3ccc(-c4ccoc4)cc23)c1	MIN6 prolif-1 16 | MIN6 prolif-2 inactive
COc1cccc(C(=O)NCC(c2ccco2)N2CCOCC2)c1 (stereo not drawn)	none
CCN(CC)c1cnn(C/C(=N\OC)c2ccc(Cl)cc2)c(=O)c1Br	MIN6 prolif-1 7.5 | MIN6 prolif-2 inactive
Cc1oc2ccc(O)cc2c1C(=O)c1ccc(F)cc1	MIN6 prolif-1 15 (no result: HTR5A ag ctr, HTR5A inv ctr, MOR-DOR inv ag, OPRM1-OPRD1 ag) | MIN6 prolif-2 inactive
O=C1Nc2c(Br)cccc2C1=O	none
Cc1ccc(C(=O)N/C(=C/c2cccnc2)C(=O)NCc2ccco2)cc1	MIN6 prolif-1 4.7 | MIN6 prolif-2 inactive
CN1C(=O)C(=O)/C(=C(/O)c2ccc(Br)cc2)C1c1ccc(F)cc1 (stereo not drawn)	none
CCOC(=O)c1cc(C(=O)c2ccccc2O)cn2c(=O)c3c(C)c(C)sc3nc12	none (no result: HTR5A ag ctr, HTR5A inv ctr, MOR-DOR inv ag, V-ATPase pHluor, OPRM1-OPRD1 ag)
CCc1nnc(NC(=O)OCc2ccccc2)s1	MIN6 prolif-1 6.0 | MIN6 prolif-2 inactive
NC(=O)c1cc(S(=O)(=O)NCCc2ccc(S(N)(=O)=O)cc2)cs1	MIN6 prolif-1 5.5 | MIN6 prolif-2 inactive
Clc1ccc(/C=C/c2nc3ccccc3[nH]2)cc1	none
CC1(C)CN(c2ccc(C(=O)c3ccccc3)cc2)C1=O	MIN6 prolif-1 7.8 | MIN6 prolif-2 inactive
CCOCCCNC(=O)/C(C#N)=C/c1ccc(Cl)c([N+](=O)[O-])c1	none
O=C1CCCN1S(=O)(=O)c1ccc(F)cc1	none
CN(C)c1nc(N(C)C)nc(N(C#N)CCOc2ccccc2)n1	MIN6 prolif-1 9.9 | MIN6 prolif-2 inactive
COc1ccc(C(=O)Cc2cc3cccc(OC)c3oc2=O)cc1	none
COc1ccc(-c2nnc(-c3ccc(Br)o3)o2)cc1OC	MIN6 prolif-1 7.2 | MIN6 prolif-2 inactive
Clc1ccc(-c2cnc3ccccc3n2)cc1	MIN6 prolif-1 5.4 | MIN6 prolif-2 inactive
COc1ccc(S(=O)(=O)N2CCN(C(=O)c3ccccc3Cc3ccccc3)CC2)cc1OC	none (no result: HTR5A ag ctr, HTR5A inv ctr, MOR-DOR inv ag, OPRM1-OPRD1 ag, MIN6 prolif-1)
CC1CCN(CCCNC(=O)C2CCN(S(=O)(=O)N3CCCCC3)CC2)CC1	none
CCOC(=O)c1c(NC(=O)C(C)N2CCN(S(=O)(=O)c3cccs3)CC2)sc2c1CCC(C)C2 (stereo not drawn)	MIN6 prolif-1 5.5 | MIN6 prolif-2 inactive
CC(C)CN(C(=O)COC(=O)CN1C(=O)c2ccccc2C1=O)c1c(N)n(Cc2ccccc2)c(=O)[nH]c1=O	none
CC(C)(C)C(=O)N1N=C(c2ccc(NS(C)(=O)=O)cc2)CC1c1cccs1 (stereo not drawn)	none (no result: V-ATPase pHluor)
O=C1CCCN1c1ccc(Br)cc1	MIN6 prolif-1 7.2 | MIN6 prolif-2 inactive
C(C#CCCCCCCCCC[n+]1ccccc1)#CCCCCCCCCC[n+]1ccccc1	none (no result: MIN6 prolif-1)
O=c1cc(-c2ccccc2Cl)oc2cccc(O)c12	none
CCCNC(=O)c1n[nH]c(=O)c2ccccc12	MIN6 prolif-1 5.6 | MIN6 prolif-2 inactive
CC1CN(Cc2ccccc2)C(=O)NC1=O (stereo not drawn)	none (no result: MIN6 prolif-1)
O=C(NC1CCCC1)C(c1ccncc1)N(C(=O)c1csnn1)c1ccc(F)c(Cl)c1 (stereo not drawn)	MIN6 prolif-1 5.9 | MIN6 prolif-2 inactive
O=C(O)C1CCCCC1C(=O)NCCCc1ccccc1 (stereo not drawn)	MIN6 prolif-1 9.0 | MIN6 prolif-2 inactive
Cc1ccccc1OCC(=O)OC(C(=O)c1ccccc1)c1ccccc1 (stereo not drawn)	none
COc1ccccc1C(C)NCC(=O)Nc1ccccc1C(F)(F)F (stereo not drawn)	MIN6 prolif-1 5.3 | MIN6 prolif-2 inactive
CCN1CN(CCc2ccccc2)CNC1=S	MIN6 prolif-1 9.3 | MIN6 prolif-2 inactive
O=C(c1cccs1)c1no[n+]([O-])c1C(=O)c1cccs1	none
CC1CCCC(NC(=O)C2c3ccccc3C(=O)N2Cc2cccs2)C1C (stereo not drawn)	MIN6 prolif-1 0.0 | MIN6 prolif-2 inactive
Cn1c(=O)c2c(nc(OCc3ccccc3)n2C)n(C)c1=O	MIN6 prolif-1 16 | MIN6 prolif-2 inactive
CCOC(=O)c1c(NC(=O)CC)sc(C(=O)NC2CCCC2)c1C	MIN6 prolif-1 8.1 | MIN6 prolif-2 inactive
CC(=O)c1ccc(N(CC(=O)NC2CCCCC2)C(=O)c2csnn2)cc1	MIN6 prolif-1 6.6 | MIN6 prolif-2 inactive
O=C(O)c1ccc(Cl)c(S(=O)(=O)NCC2CCCO2)c1 (stereo not drawn)	MIN6 prolif-1 7.3 | MIN6 prolif-2 inactive
O=C1C=C(N2CCOCC2)c2ccccc2C1=O	none
